{"source": "paper PMC12615815", "assay_in_all_cases": "cross-link between two proteins; cross-linking mass spectrometry", "key": {"[1]": {"target": "Large ribosomal subunit protein bL25 (UniProt P68919)"}, "[2]": {"target": "Large ribosomal subunit protein uL23 (UniProt P0ADZ0)"}, "[3]": {"target": "Small ribosomal subunit protein bS1 (UniProt P0AG67)"}, "[4]": {"target": "Small ribosomal subunit protein uS14 (UniProt P0AG59)"}}, "data": [{"substance": "Large ribosomal subunit protein uL16, P0ADY7", "values": [{"measurement": "listed as a hit", "setting": "[1]", "value": "yes"}]}, {"substance": "Large ribosomal subunit protein bL9, P0A7R1", "values": [{"measurement": "listed as a hit", "setting": "[1]", "value": "yes"}]}, {"substance": "Large ribosomal subunit protein uL29, P0A7M6", "values": [{"measurement": "listed as a hit", "setting": "[2]", "value": "yes"}]}, {"substance": "Small ribosomal subunit protein bS18, P0A7T7", "values": [{"measurement": "listed as a hit", "setting": "[3]", "value": "yes"}]}, {"substance": "Large ribosomal subunit protein bL31, P0A7M9", "values": [{"measurement": "listed as a hit", "setting": "[4]", "value": "yes"}]}, {"substance": "Small ribosomal subunit protein uS3, P0A7V3", "values": [{"measurement": "listed as a hit", "setting": "[4]", "value": "yes"}]}]}
